High-throughput results: PubChem, National Center for Advancing Translational Sciences (NCATS)
JMJD2A Tudor – blocks the human JMJD2A Tudor domain; Potency, µM (titrated, usually from 114 µM), for the others: at the top dose activity change, negative = inhibition, most hits filed as inhibitors; hit rate 4.4% among 390,000; AlphaScreen JMJD2A-Tudor / H3K4me3 peptide binding; O75164; further: on the % scale 0 is the no-effect control and ±100 the full control effect; nearly all actives have a fitted effect of over 50% in size
Sfp PPTase inh – Sfp phosphopantetheinyl transferase inhibition; hit rate 3.5% among 310,000; Potency, µM, without a hit: largest response in the series, negative = inhibition, actives largely listed as inhibitors; AID 1490; Biochemical Sfp PPTase activity, qHTS; Q9F4F7;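 further: the enzyme is Sfp with the accession as filed and its product quenches rhodamine fluorescence; 0% = enzyme reaction without inhibitor and -100% = no enzyme wells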
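Buffer: 50 mM Hepes-Na pH 7.6, 10 mM MgCl2, 0.01% Nonidet P-40, 0.01% BSA. Enzyme 15 nM, pre-exposed to compound 15 min; substrates then added and fluorescence change tracked over 30 min.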
BAZ2B inh – blocks human BAZ2B | Q9UIF8 | hit rate 4.4% among 360,000 | Potency, µM (doses to about 114 µM), for inactives: at the top dose activity change, negative = inhibition, most hits filed as inhibitors | AlphaScreen BAZ2B-H3K14Ac peptide displacement; further: on the % scale 0 is the no-effect control and ±100 the full control effect; nearly all actives have a fitted effect of over 60% in size
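Inhibition is scored as reduced AlphaScreen emission. The BAZ2B/b-H3(5-23)K14Ac complex (50 nM each) in PBS pH 7.4, 0.01% Tween-20 meets compound (up to 110 uM) for 30 min at RT before bead addition.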
L3MBTL1 inh – blocks human L3MBTL1. hit rate 0.66% among 230,000. Potency, µM (doses to about 57.1 µM), inactives show at the top dose activity, negative = inhibition, actives largely listed as inhibitors. AlphaScreen L3MBTL1–H3K9me1 peptide binding; further: on the % scale 0 is the no-effect control and ±100 the full control effect; nearly all actives have a fitted effect of over 60% in size
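Read-out is AlphaScreen signal from streptavidin donor and nickel chelate acceptor beads (10 ug/mL final each) bridging L3MBTL1 (50 nM) and biotinylated K9-monomethylated H3(1-15) peptide (75 nM), after 30 min compound exposure at room temperature.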
G9a block – inhibitors of human histone lysine methyltransferase G9a | Q96KQ7 | G9a H3K9 monomethylation, AlphaScreen, 2 h | Potency, µM (titrated, usually from 102 µM), for the others: at the highest dose activity, negative = inhibition, most hits filed as inhibitors | hit rate 8.8% among 350,000 | AID 504332; further: on the % scale 0 is the no-effect control and ±100 the full control effect; nearly all actives have a fitted effect of over 75% in size
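G9a (20 nM) preincubated 15 min RT with compounds, then 500 nM biotinylated H3K9 peptide and 20 uM SAM added; 2 h RT reaction. Monomethyl-H3K9 product detected by AlphaScreen with anti-H3K9me1 antibody, streptavidin donor and anti-rabbit IgG acceptor beads.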
HP1b binding inh – inhibitors of HP1-beta chromodomain binding to methylated histone tails; AID 540317; Potency, µM (top dose mostly 114 µM), for the others: at the top dose activity change, negative = inhibition, most hits filed as inhibitors; hit rate 0.56% among 390,000; AlphaScreen HP1-beta / biotin-H3K9me3 peptide binding; P83916; further: nearly all actives have a fitted effect of over 70% in size
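Compound inhibition of the preformed complex between 50 nM HP1-beta and 50 nM biotinylated H3K9me3 peptide was read by AlphaScreen. Buffer was PBS pH 7.4 with 0.01% Tween-20. Incubations ran 30 min at room temperature, with 10 ug/mL donor/acceptor beads.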
* marks the source's active call; other numbers are inactive results; ? = inconclusive; nt = no result given; [ ] = another dose, or the depositor's remark. A selection: hits, their analogues and other compounds. The true share with any hit is near 12%. The call rests on the fitted dose curve; in most records, active means well fitted curve in the direction sought with a large enough effect; inconclusive means small, poorly fitted or top-dose-only effect, or another doubt; inactive means no such curve, though single readings can be large; an effect the other way counts as inactive or inconclusive. Potency means the concentration at half of the fitted maximal effect.

SMILES | JMJD2A Tudor | Sfp PPTase inh | BAZ2B inh | L3MBTL1 inh | G9a block | HP1b binding inh
Cc1cccc(OCc2nnc(-c3ccc(F)cc3)o2)c1 | 59% | nt | 62% | 15% | 5%[12.7 µM] | 115%
COc1ccc(CC(=O)NNc2ncnc3c2cnn3C)cc1 | -22% | 8% | 79µM* | 7% | 25µM* | 26%
CCn1nc([N+](=O)[O-])c2c(-c3nc4ccccc4o3)c(N)n(CCCOC)c2c1=O | ? | -9% | 56µM* | nt | ? | -1%
CCc1ccc(N=C2NC(=O)/C(=C/c3ccc(OCC(=O)O)c(OC)c3)S2)cc1 | 28µM* | 12% | 7.1µM* | -22% | nt | 45µM*
O=C(CNC(=O)c1ccc(Cl)cc1Cl)OCc1cn2cc(Br)ccc2n1 | 2% | nt | nt | -8% | nt | 9%[57 µM]
CCNC(=O)CC1C(=O)N(c2ccc(C)cc2)C(=O)N1CCC(C)C (stereo not given) | 0% | -6% | 5% | nt | -38% | 38%
NCCC[C@@H](CC(=O)N[C@@H]1CCNC[C@H]1C(=O)N[C@H](CC(=O)N[C@@H](CCC(=O)O)CC(=O)O)Cc1ccccc1)NC(=O)C[C@H](Cc1ccccc1)NC(=O)[C@@H]1CNCC[C@H]1N | nt | -15% | nt | nt | nt | nt
O=C(NCc1ccc2c(c1)OCO2)c1cc([N+](=O)[O-])ccc1N1CCCCC1 | -32% | 5% | -9% | -8% | 45µM* | -2%
CCC(CO)Oc1cc(NC(=O)c2ccc(F)cc2)c2ncn(C(C)C)c2c1 (stereo not given) | 50µM* | nt | -1% | -6% | 7%[0.501 µM] | 4%
COc1ccc2nc3cc(Cl)ccc3c(Nc3cc(CN4CCCC4)c(O)c(CN4CCCC4)c3)c2n1 | nt | -16% | 40µM* | nt | ? | nt
COc1cccc2sc(N(Cc3cccnc3)C(=O)c3ccc4c(c3)OCCO4)nc12 | -31% | nt | -30% | nt | -26%[59 µM] | 14%[57 µM]
COc1cc(CCCN2CCNC[C@@H]2Cc2ccccc2)cc(OC)c1OC | -13% | nt | -4% | 1% | -15%[2.33 µM] | 36%
Cc1c(NC(=O)C(=O)/C=C(\O)c2ccc(Br)cc2)c(=O)n(-c2ccccc2)n1C | 25µM* | -6% | ? | -9% | ? | -17%
Cc1ccc(S(=O)(=O)N2CCN(C(=O)CN3CCCSc4ccccc43)CC2)cc1 | -31% | nt | -36% | -9% | 1%[2.33 µM] | 13%
O=[N+]([O-])c1ccc(C[n+]2cccc3ccc4cccnc4c32)cc1 | 11µM* | 14µM* | 13µM* | -85% | nt | -16%
Cc1cccc(-n2c(N)cc(=O)[nH]c2=S)c1 | -13% | -4% | 5% | 3% | 50µM* | 11%
CC(C)Oc1ccc(C2c3c(oc4ccccc4c3=O)C(=O)N2CCCN2CCOCC2)cc1 (stereo not given) | -23% | -2% | ? | nt | ? | 8%
NCC1O[C@@H](OC2C(N)C[C@H](N)[C@@H](O[C@H]3OC(CO)C(O)C(N)C3O)C2O)C(N)C(O)C1O (stereo not given in full) | nt | 0% | nt | nt | -5%[2.33 µM] | nt
O=C1CCc2cc(S(=O)(=O)Nc3ccccc3-c3ccccc3)ccc2N1 | -20% | nt | nt | nt | nt | nt
COc1cccc2c1OC(=O)CC2c1ccc(C)cc1 (stereo not given) | nt | -10% | nt | nt | 6% | nt
Cc1ccc(NC(=O)N2CCC(NC(=O)c3ccco3)CC2)cc1 | -6% | 16% | -12% | nt | -3% | 1%
COc1ccc(S(=O)(=O)N(CC(=O)Nc2ccc3c(c2)OCO3)c2ccccc2OC)cc1 | -24% | 13% | -27% | -19% | -18%[59 µM] | 10%
COCCCN=C1NN=C(c2cc(C)n(-c3ccccc3)c2C)CS1 | -36% | -21% | ? | -11% | 71µM* | -7%
CCOC(=O)C1=C(CN2CCN(C(=O)c3ccco3)CC2)NC(=O)NC1c1ccc(OC)cc1 (stereo not given) | -12% | 7% | -27% | nt | -45% | 37%
Clc1ccc(OCCn2cnc(Cl)c2Cl)cc1 | -31% | 19% | ? | -13% | 50µM* | ?
SMILES | JMJD2A Tudor | Sfp PPTase inh | BAZ2B inh | L3MBTL1 inh | G9a block | HP1b binding inh
CC(=S)/C=C1\Sc2ccccc2N1C | ? | 45µM* | 50µM* | -14% | ? | ?
Cc1cc(C)c(NC(=S)NCCCSC2CCCCC2)c(C)c1 | ? | 45µM* | ? | nt | ? | ?
COC(=O)c1sc(NC(=S)NNC(=O)c2c(Br)c(C)nn2C)c(C(=O)OC)c1C | 50µM* | -14% | 25µM* | nt | nt | -19%
O=C(O)c1cc(N/N=C/c2c[nH]c3ccccc23)ccc1Cl | ? | -3% | ? | nt | 45µM* | -36%
Cc1ccc(-c2nnc3ccc(SCC(=O)Nc4cc(C)on4)nn23)cc1 | -2% | 7% | 3% | 2% | ? | 29%
CC(=O)N1CCCc2cc(S(=O)(=O)N3CCCC(C(=O)NC(C)C)C3)ccc21 (stereo not given) | -16% | nt | 3% | nt | 5%[59 µM] | 28%[57 µM]
O=C(O)CC(NC(=O)C1CCCCC1)c1cc([N+](=O)[O-])ccc1Cl (stereo not given) | -4% | 18% | -7% | nt | -2% | 39%
O=C([C@@H]1Cc2ccccc2CN1)N1CCN(Cc2ccccc2)CC1 | -4% | -8% | 79µM* | nt | 32µM* | 42%
COc1ccc(-n2c(SCC(=O)N3CCc4ccccc43)nc3c([nH]c4ccccc43)c2=O)cc1 | -9% | nt | 1% | nt | 0%[59 µM] | 23%[57 µM]
CCCCC(=O)Nc1ccc2c(c1)nc(CCN1CCN(C)CC1)n2C | -6% | 1% | 1% | 4% | -31% | 37%
CCN(CC)c1ccc(C2Nc3ccccc3-c3cc(C)nn32)cc1 (stereo not given) | 50µM* | nt | ? | nt | 22µM* | ?
CCn1c(=O)cc(OCC(=O)NCCc2cccc(C)c2)c2ccccc21 | -6% | 79µM* | -25% | nt | -3%[59 µM] | 45%
CC(=NNC(=S)Nc1cccc(C)c1)c1ccccn1 | 50µM* | nt | nt | nt | nt | ?
O=C(Nc1ccc(OCc2cc(=O)n3c4c(sc3n2)CCCC4)cc1)c1cccc(F)c1 | -12% | nt | -3% | nt | -13%[59 µM] | 24%
Cc1cccc(-c2noc(CN(C(=O)c3ccccc3Cl)C(C)C)n2)c1 | 11% | nt | 10% | nt | 4%[59 µM] | 81%
Cc1ccc(C2CC2c2n[nH]c(=S)n2-c2cccc(Cl)c2)cc1 (stereo not given) | ? | 4% | -39% | -6% | 10µM* | -9%
O=C(O)C(Cc1c[nH]c2ccccc12)NS(=O)(=O)c1ccc(Cl)c(C(F)(F)F)c1 (stereo not given) | ? | 5% | -16% | nt | -51% | -3%
Cc1cc(C)nc(/N=C(\NC(=O)C(C)(C)C)Nc2ccc(F)cc2)n1 | 3% | -26% | -3% | 9% | 45µM* | 27%
c1ccc(COc2ccc(OCCCCN3CCCC3)cc2)cc1 | 1.4µM* | ? | 56µM* | ? | 22µM* | ?
Cc1ccc(NC(=O)CSc2ncccc2C(=O)Oc2cccc([N+](=O)[O-])c2)cc1Cl | -26% | ? | -8% | 13% | 50µM* | 23%
CC1CCN(CCCNC(=O)c2cc(Sc3ccc(F)cc3)nc3ccccc23)CC1 | -29% | nt | -4% | nt | 1%[59 µM] | -7%
CCc1ccc(N2CC(C(=O)Nc3ccc(S(=O)(=O)N4CCOCC4)cc3)CC2=O)cc1 (stereo not given) | -10% | nt | -11% | -5% | 50µM* | 9%
